Test results: the supplement of paper PMC12636033
± gives the standard deviation of the averaged measurements. Whole data set: some 33,000 sequences, median “E-score (rank enrichment, -0.5 to 0.5)” near -0.0028, cut for the highest 2% near 0.23. The full list was thinned out, with the highest values kept by preference.

system: 2Sb-muMax20 (muMax20 with two 1,3-bis(methyl)benzene Cys staples, A13C/A17C and Q88C/A92C, C-terminal Lys); assay: PBM 8-mer E-score (E-score (rank enrichment, -0.5 to 0.5)); higher = stronger preferential binding
Method: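 Protein binding microarray (universal PBM chip covering all 10-mers in fixed probe flanks) with chemically synthesized human Max(13-93) bHLH-LZ analogs (not full-length Max) bearing noncanonical residues (hArg, Tha, Aib, Nle at 65) and aromatic Cys staples. Read-out per 8-mer (and its reverse complement): E-score (rank-based enrichment, -0.5 to 0.5) and Z-score of median probe intensity.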

Sequence	PBM 8-mer E-score
CCTGCGAA	-0.0794 ± 0.0094
ATTGTTGC	0.00699 ± 0.061
AGGATAAT	0.148 ± 0.024
ATAATAGA	0.087 ± 0.027
CACAGTAG	-0.0155 ± 0.0072
CATGTACA	0.125 ± 0.1
CTGCATTC	0.0548 ± 0.014
ATACGTAA	0.115 ± 0.0061
ACGTGAAC	0.0297 ± 0.012
CATGAGCG	-0.0614 ± 0.0046
AATATATG	0.3 ± 0.004
GTACCCCA	0.195 ± 0.023
ATAGAAAC	0.0134 ± 0.036
AATAATGG	0.138 ± 0.0076
AGTCAATA	0.09 ± 0.0033
CTAATTAC	0.139 ± 0.051
AGTGTGGC	-0.0951 ± 0.025
AATCACAG	-0.0581 ± 0.1
ACCTTCAC	0.016 ± 0.0064
ATATTACA	0.173 ± 0.13
CCGTATGC	-0.07 ± 0.043
GCGCATAC	0.0299 ± 0.0056

Sequence	PBM 8-mer E-score
CCTACAAG	-0.0983 ± 0.063
GAACTAGA	0.067 ± 0.017
ATAACTTG	0.253 ± 0.032
GATGAAAC	0.0586 ± 0.022
ACGATGAG	0.0498 ± 0.025
AACATATT	0.2329 ± 0.0015
ACATGTAT	0.267 ± 0.0098
GCACTAGC	0.109 ± 0.017
CATTGTAG	0.033 ± 0.059
ACAACAAC	0.0959 ± 0.0063
ATGCCGAC	-0.112 ± 0.0097
ATATTAGA	0.245 ± 0.0043
CCTGACCC	-0.146 ± 0.077
ATGCCGCA	0.0568 ± 0.0082
ATTGTGTC	0.0993 ± 0.063
TCGTGAAA	-0.2052 ± 0.00053
CTTACACC	-0.035 ± 0.078
TCCCATAA	0.0657 ± 0.052
ATATGGGC	0.192 ± 0.062
AATAATCA	0.0347 ± 0.023
AAACATAT	0.247 ± 0.042
CGGAATGA	-0.065 ± 0.018

Sequence	PBM 8-mer E-score
CCAGACGC	-0.135 ± 0.041
GAAGCGAC	-0.0841 ± 0.007
CGTGCACA	0.123 ± 0.094
CCCCTTCA	0.294 ± 0.014
CCCCACCA	0.162 ± 0.035
CACCCCCA	-0.148 ± 0.025
ACAATCTC	0.149 ± 0.018
AGTGGGGA	0.3126 ± 0.0004
TTATTAAA	0.0933 ± 0.013
ATATTTAA	0.256 ± 0.024
ATGGGGCC	-0.148 ± 0.097
AAAATGCC	0.00067 ± 0.042
CTCTAGTA	0.103 ± 0.0078
CCCCTTCC	-0.0525 ± 0.1
CAGTAAGC	0.00962 ± 0.05
AGGAGGGA	-0.0776 ± 0.0034
ATAATGTC	0.238 ± 0.021
AATTCCCC	0.162 ± 0.019
ACGTTATG	0.2695 ± 0.0015
GAAGGAGA	0.278 ± 0.031
ACAAAATG	0.238 ± 0.039
ATTGGGGC	0.284 ± 0.0076

Sequence	PBM 8-mer E-score
GATAGCTA	0.0488 ± 0.04
CCGACAGG	-0.121 ± 0.008
CACTATAA	-0.0514 ± 0.028
GGTGTCCA	0.00348 ± 0.039
GGTTGTTA	0.116 ± 0.038
GGGTCTTA	0.104 ± 0.061
GTTAAGTA	0.0909 ± 0.029
CCTCACTA	0.127 ± 0.035
CGGCCCCG	-0.0779 ± 0.064
CGAAGGCC	-0.212 ± 0.015
AACGTACA	0.0315 ± 0.031
AATGAGAA	-0.0163 ± 0.03
CTCCGTCC	-0.114 ± 0.018
GAGTCAGA	-0.0579 ± 0.039
ATCGCCAA	-0.0483 ± 0.083
ATTAATGA	0.278 ± 0.055
ATGAGGTG	0.103 ± 0.034
ACGGCCAA	-0.0314 ± 0.0051
TATGATAA	0.0883 ± 0.068
ATGAGGGC	0.0989 ± 0.0016
CGCCTCCG	-0.115 ± 0.014
ATATCTTC	0.249 ± 0.029

Sequence	PBM 8-mer E-score
ACTTTCTG	-0.0565 ± 0.016
GGGGATAA	0.234 ± 0.063
AAGGGTCT	0.00286 ± 0.1
AGATTTTG	0.0113 ± 0.012
GATGGACC	-0.139 ± 0.026
CAATAATA	0.233 ± 0.066
AAATAATA	0.149 ± 0.025
AATGCTTG	-0.00273 ± 0.049
CAAAACGA	0.103 ± 0.0049
TGATGGCA	0.0723 ± 0.063
ACATGGGG	0.267 ± 0.045
AGTGGGCG	0.237 ± 0.019
ACCTTTAT	0.02821 ± 0.00021
GCATGCGC	0.112 ± 0.049
CTGTAACA	-0.00643 ± 0.026
CTCGGCGA	-0.0762 ± 0.055
CCTTTTTC	0.0688 ± 0.1
ATAGATAG	0.204 ± 0.051
AGTGGGTA	0.121 ± 0.042
CACGTGTC	0.366 ± 0.032
CTTAATAA	-0.0695 ± 0.0064
CAAAACTA	0.062 ± 0.059
